# Source: the antibiotic and cytotoxicity screens of Wong et al. (2023)
# Screen size: about 39,000 compounds; about 1,500 (3.8%) were called active. The list comes from a sample in which actives are over-represented; it also holds similar structures and randomly drawn compounds.
# Tested on: HSkMC (human skeletal muscle cells)
# Experiment: cytotoxicity call (relative viability < 0.9)
# Conditions: 10 µM
row,SMILES,cytotoxicity call
1,O=C(Nc1ccc(-c2nc3cc(NC(=O)c4ccccc4[N+](=O)[O-])ccc3o2)cc1)c1ccccc1[N+](=O)[O-],inactive
2,Cc1ccc(S(=O)(=O)Nc2ccc3c(c2)CC(=O)N([C@H](C)CO)C[C@H](C)[C@H](CN(C)CC2CC2)O3)cc1,inactive
3,NNC(=O)[C@H]1C[C@H]2C[C@@H]1C[C@@H]2C(=O)NN,inactive
4,NC[C@H]1CC[C@H](C(=O)O)CC1,inactive
5,COc1ccccc1S(=O)(=O)N[C@H]1CC[C@@H](CCNC(=O)C2CC2)O[C@@H]1CO,inactive
6,O=C(C[C@H]1C=C[C@@H](NC(=O)Cc2ccccn2)[C@@H](CO)O1)NCCCN1CCOCC1,inactive
7,C[C@H]1CN([C@@H](C)CO)C(=O)Cc2cc(NC(=O)Nc3cccc4ccccc34)ccc2O[C@@H]1CN(C)Cc1ccc(-c2ccccc2)cc1,active
8,O=C(CCCCCCC(=O)Nc1ccc([C@H]2C[C@H](c3ccccc3)O[C@H](c3ccc(Oc4ccccc4)cc3)O2)cc1)NO,active
9,C[C@@H]1CN([C@@H](C)CO)C(=O)c2cccc(NC(=O)CCCCCC(=O)Nc3ccccc3N)c2O[C@H]1CN(C)Cc1ccc(-c2ccccc2)cc1,inactive
10,NCc1ccccc1-c1ccsc1,inactive
11,NC(=O)N1CCc2n[nH]c(C(=O)N3CCOCC3)c2C1,inactive
12,C[C@@H]1CN([C@@H](C)CO)C(=O)c2cccc(NC(=O)C3CC3)c2O[C@@H]1CN(C)Cc1ccc(-c2ccccc2)cc1,inactive
13,COc1ccc2c3c([nH]c2c1)[C@@H](CO)N(Cc1ccc(cc1)Cl)C[C@]13CN(CCc2ccccc2)C1,active
14,COc1ccc(NC(=O)N2CCCCN3[C@H](COCCN(C)C)[C@H](c4ccc(C#Cc5ccccc5)cc4)[C@@H]3C2)cc1,active
15,C[C@@H]1CN([C@@H](C)CO)C(=O)c2cccc(NC(=O)Nc3cccc4ccccc34)c2O[C@H]1CN(C)S(=O)(=O)c1cccs1,inactive
16,C[C@@H]1CN([C@H](C)CO)C(=O)Cc2cc(NS(=O)(=O)c3ccc(Cl)cc3)ccc2O[C@@H]1CN(C)Cc1ccc(Cl)c(Cl)c1,active
17,CC[C@@H](C)c1ccc(NC(=O)c2cc3ccccc3o2)cc1,inactive
18,C[C@@H]1CN([C@H](C)CO)C(=O)c2cccc(NC(=O)Nc3ccc(F)cc3)c2O[C@@H]1CN(C)C(=O)Nc1ccc(C(F)(F)F)cc1,inactive
19,C[C@@H]1CN([C@@H](C)CO)C(=O)c2cc(NC(=O)Nc3ccc(C(F)(F)F)cc3)ccc2O[C@H]1CN(C)Cc1ccc(-c2ccccc2)cc1,active
20,COc1ccc(cc1)S(=O)(=O)N1CC[C@]2(CC1)CN([C@@H](CO)c1c2c2ccc(cc2n1C)OC)C(=O)CN(C)C,inactive
21,C[C@@H]1CN([C@@H](C)CO)C(=O)c2cc(NC(=O)CCC(F)(F)F)ccc2O[C@@H](C)CCCCO[C@H]1CN(C)C(=O)Nc1cccc2ccccc12,active

row,SMILES,cytotoxicity call
1,C[C@H](CO)N1C[C@H](C)[C@H](CN(C)C(=O)Nc2cccc3ccccc23)OCCCC[C@H](C)Oc2ccc(NS(=O)(=O)c3cn(C)cn3)cc2C1=O,inactive
2,Nc1ncn(C2OC(CO)C(O)C2O)c(=O)n1 (stereo unspecified),inactive
3,C[C@H]1CN([C@@H](C)CO)S(=O)(=O)c2ccc(C#Cc3cccc(F)c3)cc2O[C@@H]1CN(C)C(=O)CN1CCOCC1,inactive
4,COc1ccc(S(=O)(=O)N2C[C@@H](O)COC[C@@H]3O[C@@H](CC(=O)NCCCN4CCOCC4)CC[C@H]32)cc1,inactive
5,CC(C)NC(=O)N(C)C[C@H]1OCc2cn(nn2)CCCC(=O)N([C@H](C)CO)C[C@H]1C,inactive
6,Cc1ccc(S(=O)(=O)Nc2ccc3c(c2)C(=O)N([C@H](C)CO)C[C@@H](C)[C@@H](CN(C)Cc2ccc(C(F)(F)F)cc2)OCCCC[C@H](C)O3)cc1,inactive
7,C[C@@H]1CCCCO[C@H](CN(C)C)[C@@H](C)CN([C@H](C)CO)C(=O)c2cc(NS(=O)(=O)c3cn(C)cn3)ccc2O1,inactive
8,C=CCC[C@@H](Cc1ccc(F)cc1)C(=O)OC[C@H](Cc1c[nH]c2ccccc12)NC(=O)[C@@H](CC=C)CC(=O)N(CCO)Cc1ccccc1,inactive
9,C[C@@H]1CCCCO[C@H](CN(C)Cc2ccc(Cl)c(Cl)c2)[C@H](C)CN([C@@H](C)CO)C(=O)c2cc(NS(=O)(=O)c3ccc(F)cc3)ccc2O1,active
10,COc1ccccc1CNC(=O)C[C@H]1C[C@@H]2c3cc(NC(=O)c4cccnc4)ccc3O[C@@H]2[C@H](CO)O1,inactive
11,COc1ccc(S(=O)(=O)Nc2ccc3c(c2)CC(=O)N([C@@H](C)CO)C[C@@H](C)[C@H](CN(C)C(=O)NC(C)C)O3)cc1,inactive
12,C[C@@H]1CCCCO[C@H](CN(C)CC2CCCCC2)[C@H](C)CN([C@H](C)CO)C(=O)c2cc(NC(=O)c3ccccc3)ccc2O1,inactive
13,C[C@H]1CN([C@@H](C)CO)C(=O)c2cc(NS(=O)(=O)c3ccc(Cl)cc3)ccc2O[C@@H]1CN(C)Cc1ccc(C(F)(F)F)cc1,active
14,C[C@@H]1CCCCO[C@H](CN(C)C(=O)Nc2ccc(F)cc2)[C@@H](C)CN([C@@H](C)CO)C(=O)c2cc(NC(=O)Nc3ccccc3)ccc2O1,inactive
15,C[C@H](CO)N1C[C@H](C)[C@@H](CN(C)Cc2ccc(Cl)c(Cl)c2)Oc2ccc(NC(=O)Cc3cn(C)c4ccccc34)cc2CC1=O,inactive
16,CN(c1ncccc1CNc1nc(Nc2ccc3c(c2)CC(=O)N3)ncc1C(F)(F)F)S(C)(=O)=O,active
17,C[C@H]1CCCCO[C@H](CN(C)Cc2ccc(Cl)c(Cl)c2)[C@@H](C)CN([C@@H](C)CO)C(=O)c2cc(NC(=O)NC3CCCCC3)ccc2O1,active
18,C[C@@H]1CN([C@H](C)CO)C(=O)c2cc(NC(=O)Nc3ccc4c(c3)OCO4)ccc2O[C@H]1CN(C)Cc1ccc(C(F)(F)F)cc1,inactive
19,CC[C@@H](C)CCCCC(=O)N[C@@H](CCN)C(=O)N[C@H](C(=O)N[C@@H](CCN)C(=O)N[C@H]1CCNC(=O)[C@H]([C@@H](C)O)NC(=O)[C@H](CCN)NC(=O)[C@H](CCN)NC(=O)[C@H](CC(C)C)NC(=O)[C@@H](Cc2ccccc2)NC(=O)[C@@H](CCN)NC1=O)[C@@H](C)O,inactive
20,CC(C)NC(=O)Nc1ccc2c(c1)C(=O)N([C@H](C)CO)C[C@@H](C)[C@@H](CN(C)Cc1ccc3c(c1)OCO3)O2,inactive
21,C[C@H]1CN([C@@H](C)CO)C(=O)Cc2cc(NC(=O)CCCCCC(=O)Nc3ccccc3N)ccc2O[C@@H]1CN(C)Cc1ccc(Oc2ccccc2)cc1,inactive

row,SMILES,cytotoxicity call
1,Cc1noc(C)c1NC(=O)N(C)C[C@@H]1OCCCC[C@H](C)Oc2ccc(NS(=O)(=O)c3ccc(F)cc3)cc2C(=O)N([C@H](C)CO)C[C@@H]1C,inactive
2,Cc1noc(C)c1NC(=O)Nc1ccc2c(c1)CC(=O)N([C@H](C)CO)C[C@@H](C)[C@H](CN(C)S(=O)(=O)c1cn(C)cn1)O2,inactive
3,C[C@H]1CN([C@@H](C)CO)C(=O)c2cccc(NC(=O)Nc3ccc(C(F)(F)F)cc3)c2O[C@H]1CN(C)S(=O)(=O)c1ccc(Cl)cc1,active
4,CC12CC3(C)CC(C)(C1)CC(C/N=C/c1ccc(O)cc1)(C2)C3,inactive
5,COc1ccc(cc1)S(=O)(=O)N1CC[C@]2(CC1)CN([C@H](CO)c1c2c2ccc(cc2n1C)OC)C(=O)CN(C)C,active
6,C[C@@H]1CN([C@H](C)CO)C(=O)c2cc(NC(=O)Nc3ccc(C(F)(F)F)cc3)ccc2O[C@H]1CN(C)CC1CCCCC1,inactive
7,CN(C)CCCCNC(=O)[C@H]1C[C@H]2C(=O)N[C@@H](Cc3ccccc3)C(=O)N2[C@H]1c1cccc(OCCO)c1,inactive
8,C[C@@H]1CN([C@@H](C)CO)C(=O)c2cc(NC(=O)CCN3CCOCC3)ccc2O[C@@H]1CN(C)S(C)(=O)=O,inactive
9,C[C@@H]1CN([C@H](C)CO)C(=O)Cc2cc(NS(=O)(=O)c3ccc(F)cc3)ccc2O[C@@H]1CN(C)Cc1ccc(-c2ccccc2)cc1,active
10,CC(C)N1C[C@H](C)[C@@H](CN(C)Cc2ccc(Oc3ccccc3)cc2)Oc2c(NC(=O)C3CCNCC3)cccc2C1=O,active
11,COc1cc(O)cc(OC)c1O[C@@H]1O[C@H](CO)[C@@H](O)[C@H](O)[C@H]1O,inactive
12,C[C@@H]1CCCCO[C@@H](CN(C)Cc2ccc3c(c2)OCO3)[C@@H](C)CN([C@@H](C)CO)C(=O)c2cc(NC(=O)Nc3ccc4c(c3)OCO4)ccc2O1,inactive
13,O=C(C1=C[C@@H](c2ccc3c(c2)OCO3)C[C@@H](OCCCCO)O1)N1CCN(Cc2ccc3c(c2)OCO3)CC1,inactive
14,Cc1sc2[nH]cnc(=S)c2c1C,inactive
15,C[C@@H]1CN([C@@H](C)CO)C(=O)Cc2cc(NC(=O)Nc3ccccc3)ccc2O[C@@H]1CN(C)Cc1ccc(Oc2ccccc2)cc1,active
16,O=C(C[C@H]1CC[C@@H]2[C@H](COC[C@H](O)CN2C(=O)c2ccncc2)O1)NC1CCC1,inactive
17,Cc1ccc(S(=O)(=O)Nc2ccc3c(c2)C(=O)N([C@@H](C)CO)C[C@H](C)[C@@H](CN(C)Cc2ccc(C(F)(F)F)cc2)O3)cc1,inactive
18,COc1ccc(CN(C)C[C@@H]2OCCCC[C@H](C)Oc3ccc(NC(=O)C4CCCCC4)cc3C(=O)N([C@@H](C)CO)C[C@H]2C)cc1,inactive
19,Cc1ccc(S(=O)(=O)Nc2ccc3c(c2)C(=O)N([C@@H](C)CO)C[C@H](C)[C@H](CN(C)C(=O)Nc2ccc(C(F)(F)F)cc2)OCCCC[C@H](C)O3)cc1,inactive
